From PubChem BioAssay (NCI) come the findings set out here.

Test systems include SR leukemia; RPMI-8226 leukemia; OVCAR-8 ovarian; OVCAR-5 ovarian; OVCAR-4 ovarian; SK-OV-3 ovarian; IGROV1 ovarian; OVCAR-3 ovarian; HS 578T breast; NCI/ADR-RES ovarian; T-47D breast; BT-549 breast; MDA-MB-435 melanoma; SW-620 colon; MCF7 breast; HCT-116 colon; HCC-2998 colon; KM12 colon.
Experiment in all cases: NCI-60 one-dose screen, 48 h (100 = growth as untreated, 0 = no growth, -100 = all killed)
Conditions in all cases: 10 µM unless noted

This is part of a sample that, as a whole, favours compounds with a hit. Of some 83,000 tested, about 20% had one in any assay.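 Negative percent growth values reflect cell death: -40 means 40% of the cells present at the start died, and -100 means all died.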 A number with no mark means an inactive call. Active and inactive are the calls of the source. How the source made its calls: active means growth percent below 10; inactive means the rest.

For `CCOC(=O)/C=C1\S/C(=N\Nc2cc(=O)[nH]c3ccc(OC)cc23)N(c2ccccc2)C1=O`, the growth was 50.4% in the assay with SR leukemia; 87.2% with RPMI-8226 leukemia; 98.7% in the assay on OVCAR-8 ovarian; 106% with OVCAR-5 ovarian; 82.7% with OVCAR-4 ovarian; 104% with SK-OV-3 ovarian. In addition, the growth in the assay on IGROV1 ovarian was 92.2%; with OVCAR-3 ovarian it was 95.8%; in the assay on HS 578T breast, 103%; with NCI/ADR-RES ovarian, 104%; in the assay with T-47D breast, 73.6%; in the assay with BT-549 breast, 99.6%. Also, the growth with MDA-MB-435 melanoma was 97%; in the assay with SW-620 colon, 95.3%; in the assay with MCF7 breast it was 69.4%; in the assay with HCT-116 colon, 93.9%; in the assay with HCC-2998 colon, 115%; in the assay with KM12 colon, 91.8%.
As to `O=C1/C(=C/c2cccc([N+](=O)[O-])c2)COc2ccc(O)c(O)c21`, the growth with SR leukemia was 8.03% (active); in the assay with RPMI-8226 leukemia, -24.7% (active); with OVCAR-8 ovarian it was 5.45% (active); in the assay on OVCAR-5 ovarian, -48.8% (active); in the assay on OVCAR-4 ovarian it was 15.3%; in the assay with SK-OV-3 ovarian, 68.9%. The growth was -21.6% (active) with IGROV1 ovarian; -83.6% (active) in the assay on OVCAR-3 ovarian; 6.86% (active) in the assay on HS 578T breast; 9.52% (active) in the assay on NCI/ADR-RES ovarian; -16.8% (active) with T-47D breast; -3.03% (active) in the assay on BT-549 breast. For the same molecule, the growth is -33.4% (active) with MDA-MB-435 melanoma; -31.4% (active) in the assay on SW-620 colon; 1.76% (active) in the assay on MCF7 breast; -74.8% (active) in the assay with HCT-116 colon; -85.2% (active) with HCC-2998 colon; -45.7% (active) in the assay with KM12 colon.
On to `CCC(C)C(N)C(=O)NC(CC(C)C)C(=O)N1CCCC1C(=O)NC(Cc1c[nH]c2ccccc12)C(=O)NC(CCCCN)C(=O)NC(Cc1c[nH]c2ccccc12)C(=O)N1CCCC1C(=O)NC(Cc1c[nH]c2ccccc12)C(=O)NC(Cc1c[nH]c2ccccc12)C(=O)N1CCCC1C(=O)NC(Cc1c[nH]c2ccccc12)C(=O)NC(CCCNC(=N)N)C(=O)NC(CCCNC(=N)N)C(N)=O` (configuration not stated), for which the growth in the assay on SR leukemia was 10.9%; with RPMI-8226 leukemia, 75%; with OVCAR-8 ovarian, 75.5%; with OVCAR-5 ovarian, 98.8%; with OVCAR-4 ovarian, 119%; in the assay with SK-OV-3 ovarian, 109%. Also, the growth in the assay on IGROV1 ovarian was 58.4%; in the assay on OVCAR-3 ovarian, 101%; in the assay with HS 578T breast, 105%; in the assay on NCI/ADR-RES ovarian it was 92.1%; with T-47D breast, 108%; with BT-549 breast, 109%. In addition, the growth with MDA-MB-435 melanoma was 95.9%; in the assay with SW-620 colon, 108%; with MCF7 breast, 121%; in the assay on HCT-116 colon, 95.3%; in the assay with HCC-2998 colon, 101%; with KM12 colon, 63.7%.
Regarding `O=C(Oc1ccccc1)c1cc(O)c(O)c(O)c1`, the growth with SR leukemia was 32.9%; with RPMI-8226 leukemia, 65.7%; in the assay with OVCAR-8 ovarian, 71.4%; in the assay on OVCAR-5 ovarian, 107%; in the assay with OVCAR-4 ovarian, 63.7%; with SK-OV-3 ovarian it was 77.3%. Further, the growth is 76% in the assay with IGROV1 ovarian; 18.1% with OVCAR-3 ovarian; 39.9% with HS 578T breast; 61.1% with NCI/ADR-RES ovarian; 59.7% with T-47D breast; 65.1% with BT-549 breast. In addition, the growth is 53.3% in the assay on MDA-MB-435 melanoma; 62.7% with SW-620 colon; 79.3% in the assay with MCF7 breast; 58.8% in the assay on HCT-116 colon; 68.5% in the assay on HCC-2998 colon; 74.7% with KM12 colon.
For the molecule `COc1ccccc1NC(=O)n1c(=O)cc(C)c2ccc(O)cc21`, the growth was 118% in the assay on SR leukemia; 109% in the assay on RPMI-8226 leukemia; 106% in the assay with OVCAR-8 ovarian; 112% in the assay with OVCAR-5 ovarian; 110% with OVCAR-4 ovarian; 100% with SK-OV-3 ovarian. Further, the growth is 113% in the assay on IGROV1 ovarian; 113% in the assay with OVCAR-3 ovarian; 110% in the assay on HS 578T breast; 107% in the assay on NCI/ADR-RES ovarian; 99.8% with T-47D breast; 107% in the assay on BT-549 breast. Also, the growth was 105% in the assay with MDA-MB-435 melanoma; 109% with SW-620 colon; 101% with MCF7 breast; 107% in the assay on HCT-116 colon; 95.9% in the assay with HCC-2998 colon; 101% with KM12 colon.
For the molecule `COc1ccc(N2C(=O)/C(=C/C(Cl)=C/c3ccc([N+](=O)[O-])cc3)SC2=S)cc1`, the growth in the assay on SR leukemia was -6.82% (active); with RPMI-8226 leukemia, -9.98% (active); in the assay with OVCAR-8 ovarian, 6.6% (active); in the assay with OVCAR-5 ovarian, 10%; with OVCAR-4 ovarian, 10.4%; in the assay on SK-OV-3 ovarian it was 40.8%. For the same molecule, the growth in the assay with IGROV1 ovarian is -52.7% (active); in the assay with OVCAR-3 ovarian, -57.6% (active); with HS 578T breast, 26.3%; in the assay with NCI/ADR-RES ovarian, 8.97% (active); in the assay with T-47D breast, -14.9% (active); in the assay on BT-549 breast, -4.68% (active). For the same molecule, the growth in the assay on MDA-MB-435 melanoma is -14.4% (active); with SW-620 colon, -13.7% (active); with MCF7 breast it was 10.4%; in the assay on HCT-116 colon, -60.4% (active); in the assay with HCC-2998 colon, -20.2% (active); in the assay with KM12 colon it was -61.5% (active).
As for `Cc1cc2nc(C(Cl)Cl)nc(-c3ccccc3)n2n1`, the growth with SR leukemia is 20.6%; in the assay with RPMI-8226 leukemia it was 63%; in the assay with OVCAR-8 ovarian it was 49.6%; in the assay with OVCAR-5 ovarian it was 78.8%; in the assay on OVCAR-4 ovarian, 33.2%; in the assay on SK-OV-3 ovarian, 60.6%. In addition, the growth in the assay with IGROV1 ovarian was 71.4%; in the assay on OVCAR-3 ovarian it was 36.9%; in the assay on HS 578T breast, 52.6%; in the assay with NCI/ADR-RES ovarian, 48.6%; with T-47D breast it was 61.7%; with BT-549 breast, 86.8%. Also, the growth is 68.9% in the assay on MDA-MB-435 melanoma; 29.6% in the assay with SW-620 colon; 41.5% in the assay with MCF7 breast; 41.1% in the assay on HCT-116 colon; 28.5% with HCC-2998 colon; 18.2% in the assay on KM12 colon.
As for `C/C(=C(\c1ccc(OCCCN(C)C)cc1)c1ccc(OC(=O)Cc2ccccc2)cc1)c1ccc(Cl)cc1`, the growth is -34.9% (active) in the assay on SR leukemia; 27.1% with RPMI-8226 leukemia; 89.2% with OVCAR-8 ovarian; 89.3% with OVCAR-5 ovarian; 69.8% with OVCAR-4 ovarian; 73.3% with SK-OV-3 ovarian. Moreover, the growth in the assay on IGROV1 ovarian was 88.4%; with OVCAR-3 ovarian, 70.4%; with HS 578T breast, 66.4%; in the assay on NCI/ADR-RES ovarian, 85.1%; in the assay on T-47D breast, 51.2%; in the assay on BT-549 breast it was 83.9%. The growth in the assay on MDA-MB-435 melanoma was 57.7%; in the assay with SW-620 colon, 84.6%; with MCF7 breast, 23.5%; in the assay on HCT-116 colon it was 58.3%; in the assay on HCC-2998 colon it was 73.6%; in the assay with KM12 colon it was 67.4%.
Take `Cc1cc2c(C(C)C)c(O)c(O)c(/C=N/O)c2c(O)c1-c1c(C)cc2c(C(C)C)c(O)c(O)c(/C=N/O)c2c1O`: the growth in the assay with SR leukemia is 4.52% (active); in the assay on RPMI-8226 leukemia, 15%; in the assay on OVCAR-8 ovarian, 8.35% (active); with OVCAR-5 ovarian, 48.3%; with OVCAR-4 ovarian, 28.7%; with SK-OV-3 ovarian, 18.2%. Besides, the growth with IGROV1 ovarian is 38.5%; with OVCAR-3 ovarian it was 25.6%; with HS 578T breast, 41.9%; with NCI/ADR-RES ovarian, 44%; in the assay with T-47D breast, 10.2%; in the assay with BT-549 breast, 23.8%. The growth was 37.4% in the assay on MDA-MB-435 melanoma; 23.2% in the assay with SW-620 colon; 15.3% with MCF7 breast; 18% in the assay with HCT-116 colon; 16.1% in the assay on HCC-2998 colon; 26% with KM12 colon.
